# Measured values: the antibiotic and cytotoxicity screens of Wong et al. (2023)
# Screen size: about 39,000 compounds; about 1,500 (3.8%) were called active. What follows is part of a selection rich in actives, with near analogues and random picks from the rest.
# Test system: HSkMC (human skeletal muscle cells)
# Assay: cytotoxicity call (relative viability < 0.9)
# Settings: 10 µM
row,Structure (SMILES),cytotoxicity call
1,COc1ccc(NC(=O)Nc2ccc3c(c2)CC(=O)N([C@@H](C)CO)C[C@@H](C)[C@@H](CN(C)Cc2ccc(Oc4ccccc4)cc2)O3)cc1,inactive
2,O=C(Oc1ccccc1C(=O)O)c1ccccc1O,inactive
3,COc1ccc(S(=O)(=O)N(C)C[C@@H]2OCCCC[C@H](C)Oc3ccc(NC(=O)Nc4c(C)noc4C)cc3C(=O)N([C@H](C)CO)C[C@H]2C)cc1,inactive
4,CN1CCN(C(=O)C[C@@H]2CC[C@H]3[C@@H](COC[C@@H](O)CN3C(=O)C3CCCC3)O2)CC1,inactive
5,C[C@H](CO)N1C[C@H](C)[C@H](CN(C)S(=O)(=O)c2ccccc2F)Oc2cc(C#Cc3ccccc3)ccc2S1(=O)=O,inactive
6,C[C@@H]1CN([C@@H](C)CO)C(=O)c2cccc(NC(=O)Nc3ccc(C(F)(F)F)cc3)c2O[C@@H]1CN(C)Cc1ccc(Cl)c(Cl)c1,active
7,C[C@H](CO)N1C[C@H](C)[C@@H](CN(C)Cc2ccc(Cl)c(Cl)c2)Oc2c(NC(=O)Nc3ccc(C(F)(F)F)cc3)cccc2C1=O,active
8,COCC(=O)Nc1ccc2c(c1)C(=O)N(C)C[C@@H](OC)[C@@H](C)CN(C(=O)Cc1cccnc1)[C@H](C)CO2,inactive
9,C[C@@H]1CN([C@@H](C)CO)C(=O)c2cccc(NC(=O)Nc3ccccc3)c2O[C@H]1CN(C)Cc1ccc(-c2ccccc2)cc1,active
10,C[C@H](CO)N1C[C@H](C)[C@@H](CN(C)C(=O)Nc2ccc3c(c2)OCO3)Oc2c(NC(=O)Nc3ccc(C(F)(F)F)cc3)cccc2C1=O,active
11,O=C(CCCN1CCC(O)(c2ccc(Cl)cc2)CC1)c1ccc(F)cc1,inactive
12,C[C@H](CO)N1C[C@H](C)[C@@H](CN(C)Cc2ccccc2)OCCCC[C@H](C)Oc2ccc(NC(=O)c3ccncc3)cc2C1=O,inactive
13,CN(C)CCO[C@@H]1CC[C@@H]2[C@H]1OCCN2S(C)(=O)=O,inactive
14,COc1ccc(N2C(=O)C[C@@H](c3ccc(Br)cc3)[C@H]2C(=O)Nc2cccc3cccnc23)cc1,inactive
15,CN(C)C(=O)C[C@H]1CC[C@@H](NC(=O)C2CCOCC2)[C@H](CO)O1,inactive
16,C[C@@H]1CCCCO[C@H](CN(C)S(=O)(=O)c2ccccc2)[C@H](C)CN([C@@H](C)CO)C(=O)c2cc(NS(=O)(=O)c3ccc(Cl)cc3)ccc2O1,inactive
17,COCC#Cc1ccc2c(c1)O[C@@H](CN(C)Cc1ccc3c(c1)OCO3)[C@H](C)CN([C@@H](C)CO)S2(=O)=O,inactive
18,Cc1ccc(S(=O)(=O)N(C)C[C@H]2Oc3ccc(NS(C)(=O)=O)cc3CC(=O)N([C@@H](C)CO)C[C@@H]2C)cc1,inactive
19,COc1ccc(NC(=O)N(C)C[C@H]2OCCCC[C@H](C)Oc3ccc(NC(=O)c4ccccc4)cc3C(=O)N([C@@H](C)CO)C[C@@H]2C)cc1,inactive
20,CC(C)CCCC(C)C1CCC2C3CCC4CC(O)CCC4(C)C3CCC12C (stereo not drawn) [5alpha-CHOLESTANOL ],inactive

row,Structure (SMILES),cytotoxicity call
1,O=C(Nc1cccc(C(F)(F)F)c1)c1ccc2ccccc2c1,inactive
2,C[C@H]1CN([C@@H](C)CO)C(=O)Cc2cc(NC(=O)Nc3ccc(C(F)(F)F)cc3)ccc2O[C@H]1CN(C)Cc1ccc2c(c1)OCO2,active
3,COc1ccc(S(=O)(=O)Nc2ccc3c(c2)C(=O)N([C@H](C)CO)C[C@H](C)[C@@H](CN(C)C(=O)c2ccccc2)OCCCC[C@H](C)O3)cc1,inactive
4,Cc1ccc(-c2csc(-c3ccc(C(F)(F)F)cc3)n2)cc1,inactive
5,CO[C@@H]1CN(C)C(=O)c2ccc(NC(=O)C3CCOCC3)cc2OC[C@@H](C)N(C(=O)C2CCOCC2)C[C@H]1C,inactive
6,C[C@@H]1CN([C@@H](C)CO)C(=O)Cc2cc(NC(=O)Nc3ccc(C(F)(F)F)cc3)ccc2O[C@@H]1CN(C)C(=O)NC1CCCCC1,active
7,CCC(=C/[C@H](C)C/C=C/C(C)=C/[C@@H](C)C(=O)[C@@H](C)[C@H](O)[C@@H](C)C/C(C)=C/C(=O)O)/C=C/[C@@H]1OC(=O)C=C[C@@H]1C,active
8,Cc1noc(C)c1S(=O)(=O)Nc1ccc2c(c1)C(=O)N([C@H](C)CO)C[C@H](C)[C@@H](CN(C)S(=O)(=O)c1ccccc1)O2,inactive
9,Cn1cnc(CCNC(=O)C[C@@H]2CC[C@H]3[C@@H](COC[C@@H](O)CN3C(=O)Nc3ccc(Cl)cc3)O2)c1,inactive
10,COCC#Cc1cnc2c(c1)C(=O)N([C@@H](C)CO)C[C@@H](C)[C@@H](CN(C)C(=O)CN1CCOCC1)O2,inactive
11,COc1ccc(S(=O)(=O)N(C)C[C@@H]2Oc3ccc(N(C)C)cc3CC(=O)N([C@H](C)CO)C[C@@H]2C)cc1,active
12,C[C@H]1CN([C@@H](C)CO)C(=O)c2cccc(NC(=O)Nc3ccc(C(F)(F)F)cc3)c2O[C@@H]1CN(C)Cc1ccc(C(F)(F)F)cc1,inactive
13,C[C@H](CO)N1C[C@H](C)[C@@H](CN(C)C(=O)Nc2cccc3ccccc23)Oc2c(NC(=O)Nc3ccc(F)cc3)cccc2C1=O,inactive
14,O=C(CCCCCCC(=O)Nc1ccc([C@@H]2O[C@H](CSc3ccncc3)C[C@H](c3ccccc3)O2)cc1)NO,inactive
15,COc1ccc([Si](C)(C)[C@@H]2[C@@H](CCO)O[C@]3(C(=O)N(Cc4ccc(N5C(=O)c6ccccc6Oc6ccccc65)cc4)c4ccccc43)[C@H]2C)cc1,inactive
16,Cc1ccc(S(=O)(=O)N(C)C[C@H]2OCCCC[C@H](C)Oc3ccc(NC(=O)Nc4ccc(F)cc4)cc3C(=O)N([C@@H](C)CO)C[C@@H]2C)cc1,inactive
17,C[C@@H]1CCCCO[C@@H](CN(C)Cc2ccc(C(F)(F)F)cc2)[C@H](C)CN([C@@H](C)CO)C(=O)c2cc(N(C)C)ccc2O1,inactive
18,COc1ccc(S(=O)(=O)N(C)C[C@H]2Oc3ccc(NC(=O)CCN4CCOCC4)cc3C(=O)N([C@H](C)CO)C[C@H]2C)cc1,inactive
19,COC(=O)C1=CC(CCCO)=C[C@@H](c2cccs2)N(Cc2cccc(OC(F)(F)F)c2)C=C1C(=O)OC,inactive
20,COc1ccc(NC(=O)Nc2ccc3c(c2)CC(=O)N([C@H](C)CO)C[C@H](C)[C@@H](CN(C)Cc2ccc(Cl)c(Cl)c2)O3)cc1,inactive

row,Structure (SMILES),cytotoxicity call
1,C[C@@H]1CCCCO[C@@H](CN(C)C(=O)C2CCCCC2)[C@H](C)CN([C@@H](C)CO)C(=O)c2cc(NC(=O)Nc3ccccc3)ccc2O1,inactive
2,C[C@@H]1CN([C@H](C)CO)C(=O)c2cccc(NC(=O)Nc3ccc(C(F)(F)F)cc3)c2O[C@@H]1CN(C)C(=O)Nc1ccccc1,active
3,COc1ccc(NC(=O)Nc2ccc3c(c2)C(=O)N([C@H](C)CO)C[C@H](C)[C@H](CN(C)Cc2ccc(C(=O)O)cc2)OCCCC[C@H](C)O3)cc1,inactive
4,Cc1noc(C)c1S(=O)(=O)Nc1ccc2c(c1)C(=O)N([C@@H](C)CO)C[C@H](C)[C@H](CN(C)S(=O)(=O)c1cccs1)O2,inactive
5,C[C@@H]1CN([C@@H](C)CO)S(=O)(=O)c2ccc(/C=C/c3ccccc3)cc2O[C@@H]1CN(C)C(=O)Nc1cc(F)ccc1F,inactive
6,C[C@H](O)C(=O)Nc1c(I)c(C(=O)NC(CO)CO)c(I)c(C(=O)NC(CO)CO)c1I,inactive
7,C[C@@H]1CN([C@H](C)CO)C(=O)c2cc(NC(=O)Nc3cccc4ccccc34)ccc2O[C@@H](C)CCCCO[C@H]1CN(C)Cc1ccccc1,inactive
8,O=C1CN(S(=O)(=O)Cc2ccccc2)C[C@H]2[C@H](c3ccc(C#Cc4cccc(F)c4)cc3)[C@@H](CO)N12,inactive
9,CC(C)NC(=O)Nc1cccc2c1O[C@@H](CN(C)Cc1ccc3c(c1)OCO3)[C@@H](C)CN([C@H](C)CO)C2=O,inactive
10,O=C(C[C@H]1C=C[C@H](NC(=O)Nc2ccc3c(c2)OCO3)[C@@H](CO)O1)NCCCN1CCOCC1,inactive
11,Cc1noc(C)c1S(=O)(=O)Nc1ccc2c(c1)C(=O)N([C@H](C)CO)C[C@H](C)[C@@H](CN(C)S(=O)(=O)c1ccc(F)cc1)O2,inactive
12,Cc1cnc2c(c1NCCN(C)C)c(=O)n(C)c(=O)n2C,inactive
13,CCOC(=O)N(C)C[C@H]1OCc2cn(nn2)CCCC(=O)N([C@@H](C)CO)C[C@@H]1C,inactive
14,NC(=O)c1cn([C@@H]2O[C@H](CO)[C@@H](O)[C@H]2O)c2ncnc(N)c2c1=O,active
15,COc1ccc2c3c([nH]c2c1)[C@@H](CO)N(Cc1ccc(cc1)Cl)C[C@]13CCN(CCc2ccccc2)CC1,active
16,C[C@@H]1CN([C@H](C)CO)S(=O)(=O)c2ccc(C#CCN(C)C)cc2O[C@@H]1CN(C)S(C)(=O)=O,inactive
17,COc1ccccc1C(=O)Nc1ccc2c(c1)C(=O)N(C)[C@@H]1CC[C@H](CC(=O)NCc3ccc(Cl)c(Cl)c3)O[C@@H]1CO2,inactive
18,C[C@@H]1CN([C@H](C)CO)C(=O)c2cccc(NC(=O)Nc3ccccc3)c2O[C@@H]1CN(C)S(C)(=O)=O,inactive
19,C[C@@H]1CCCCO[C@H](CN(C)C(=O)c2ccccc2)[C@H](C)CN([C@@H](C)CO)C(=O)c2cc(NC(=O)CCCCCC(=O)Nc3ccccc3N)ccc2O1,inactive
20,C[C@H]1CN([C@@H](C)CO)C(=O)c2cccc(NC(=O)Nc3cccc4ccccc34)c2O[C@H]1CN(C)C(=O)Nc1ccc(F)cc1,inactive
